Experimental data reported in PubChem BioAssay AID720650 (Broad Institute, 2013).
Unmarked numbers belong to inactive results. Active and inactive are the calls of the source. The rule behind the calls is not given here.

Test: C difficile toxins, biochemical counterscreen, UDPG substrate absence, confirmatory dose response (AID 720650)

SMILES | AC50
O=C1c2c(O)ccc(O)c2C(=O)c2c(NCCNCCO)ccc(NCCNCCO)c21 | 17.5 µM (active)
CNc1cncc(-c2ccc(O)cc2)n1 | 11.7 µM (active)
O=c1onc(-c2ccccc2)n1Cc1ccc([N+](=O)[O-])cc1 | inactive
CCOC(=O)c1[nH]nc(-c2cc(CC)c(O)cc2O)c1-c1cscn1 | inactive
O=C(Nc1nnc(-c2ccco2)o1)C1CC1 | > 39 µM
